A short description of experiment [1]: TOX21_p53_BLA_p4_viability: Viability Assessment in the Tox21 HCT-116 p53 Agonism Beta-lactamase Assay, Phase 4 (AID 2283597).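 Further: hits lower the luminescence signal meaning cytotoxicity.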 In a few lines:
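Luminescent ATP readout (CellTiter-Glo, 30 min, room temperature) in the same wells as the p53 bla ratio. HCT116 cells were treated for 16 h at 37C with DMSO-dissolved compounds.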

The target of experiment [2] is Cellular tumor antigen p53 (Homo sapiens) (UniProt P04637). Put plainly: TOX21_p53_BLA_p5_ratio: Tox21 HCT-116 p53 Agonism Beta-lactamase Assay, Ratio, Phase 5 (AID 2283599). In a few lines:
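HCT-116 p53-bla cells (4000/well) plated 5 h, dosed with compound (217-fold DMSO dilution) for 16 h at 37 C; CCF4-AM substrate 2 h at room temperature. Activity is the 460/530 nm emission ratio (405 nm excitation), fitted in gain-of-signal direction versus DMSO.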

Experiment [3] in a line: TOX21_p53_BLA_p5_viability: Viability Assessment in the Tox21 HCT-116 p53 Agonism Beta-lactamase Assay, Phase 5 (AID 2283600). In a few lines:
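Seeded cells (4000/well) settle 5 h before compound addition. Plates then incubate 16 h at 37C, receive FRET substrate for 2 h, and finally CellTiter-Glo, with luminescence measured after a 30 min room-temperature incubation.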

The target of experiment [4] is Cellular tumor antigen p53 (Homo sapiens) (UniProt P04637). Put plainly: TOX21_p53_BLA_p4_ratio: Tox21 HCT-116 p53 Agonism Beta-lactamase Assay, Ratio, Phase 4 (AID 2283601). In a few lines: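 HCT-116 p53 beta-lactamase reporter cells (4000/well) preincubated 5 h, then compound (217-fold dilution of DMSO stock) for 16 h at 37C. CCF4-AM substrate added 2 h at room temperature; 460/530 nm emission ratio fitted upward versus DMSO.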

Experiment [5] in a line: Tanguay_ZF_120hpf_MORT_legacy: (Legacy) Oregon State University Tanguay Lab 120 Hour Post-fertilization zebrafish Assay for Mortality (AID 2283633). In a few lines: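 Single dechorionated Tropical 5D embryos were held with test chemical (0.64% DMSO final) from 6 to 120 hpf at 28C under foil. Deaths at 24 or 120 hpf were recorded as binary calls, analysed for increase over DMSO controls.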

Experiment [6] can be described thus: Tanguay_ZF_120hpf_YSE_legacy: (Legacy) Oregon State University Tanguay Lab 120 Hour Post-fertilization zebrafish Assay for Yolk Sac Edema (AID 2283634). Put shortly: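 Single dechorionated embryos were held in sealed plates at 28C with test chemical (0.64% DMSO final) from 6 hpf until 120 hpf. Edema of the yolk sac was then recorded as a binary endpoint; non-mortality endpoints were skipped for dead embryos.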

A short description of experiment [7]: Tanguay_ZF_120hpf_AXIS_legacy: (Legacy) Oregon State University Tanguay Lab 120 Hour Post-fertilization zebrafish Assay for Body Axis Malformation (AID 2283635). As for the experimental part:
Tanguay_ZF_120hpf_legacy is a whole embryo, multiplexed endpoint assay using zebrafish larvae exposed for 120 hours post fertilization on a 96-well plate.Tanguay_ZF_120hpf_AXIS_legacy is one of one assay component(s) measured or calculated from the Tanguay_ZF_120hpf_legacy assay. It is designed to make measurements of zebrafish development as detected with brightfield microscopy of developing zebrafish embryos.Data from the assay component Tanguay_ZF_120hpf_AXIS_legacy was analyzed into 1 assay endpoints. This assay endpoint, Tanguay_ZF_120hpf_AXIS_legacy, was analyzed in the positive analysis fitting direction relative to DMSO as the negative control and baseline of activity. Using a type of morphology reporter, gain-of-signal activity can be used to understand changes in developmentals as they relate to the whole embryo. To generalize the intended target to other relatable targets, this assay endpoint is annotated to the zebrafish development intended target family, where the subfamily is body axis morphogenesis.
Zebrafish husbandry: Tropical 5D wild-type adult zebrafish were housed in at an approximate density of 1000 per 100 gallon tank at the Sinnhuber Aquatic Research Laboratory, Oregon State University, Corvallis, OR. […] At 24 hpf, embryos were assessed for photomotor response using a custom photomotor response analysis tool (PRAT) and for developmental toxicity endpoints (MO24: mortality at 24 hpf, DP: developmental progression, SM: spontaneous movement, and NC: notochord distortion). At 120 hpf, locomotor activity was measured using Viewpoint Zebralab and assessed for 18 endpoints. Zebrafish acquisition and analysis program (ZAAP), a custom program designed to inventory, acquire, and manage zebrafish data, was used to collect developmental endpoints as either present or absent (i.e., binary responses were recorded). If mortality occurred for an embryo (at either 24 or 120 hpf), the non-mortality endpoints were not measured.

Experiment [8] in a line: Tanguay_ZF_120hpf_EYE_legacy: (Legacy) Oregon State University Tanguay Lab 120 Hour Post-fertilization zebrafish Assay for Eye Malformation (AID 2283636).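 Further: binary presence or absence of eye malformation scored by brightfield in 120 hpf larvae.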 Put shortly: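 Dechorionated Tropical 5D zebrafish embryos, one per well from 6 hpf, static exposure to 120 hpf at 28C, 0.64% DMSO. Eye malformation scored present/absent by brightfield; dead embryos not scored.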
A short description of experiment [9]: Tanguay_ZF_120hpf_SNOU_legacy: (Legacy) Oregon State University Tanguay Lab 120 Hour Post-fertilization zebrafish Assay for Snout Malformation (AID 2283637). In a few lines:
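Dechorionated tropical 5D wild-type zebrafish embryos exposed statically from 6 to 120 hpf at 28C, one per well, in 0.64% DMSO. Snout malformation scored as present/absent by brightfield at 120 hpf; dead embryos not scored.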

Experiment [10] is described as follows: Tanguay_ZF_120hpf_JAW_legacy: (Legacy) Oregon State University Tanguay Lab 120 Hour Post-fertilization zebrafish Assay for Jaw Malformation (AID 2283638). In a few lines:
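Wild-type 5D embryos, chorion removed at 4 hpf, dosed singly from 6 hpf; 28C static, sealed, foil-covered, to 120 hpf. Endpoint: jaw defect yes/no (brightfield); mortality excludes scoring.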

Several values for one entry are separate records, joined by “and”; a condition that tells them apart may be missing. Equal entries are not always repeated. Results filed as inconclusive are left out. More than one record can exist for a structure, and the calls need not agree. Activity calls are given as the source filed them. How the source made its calls: active means hit-call score of the fitted dose curve at least 0.9, where 1 is the maximum; inconclusive means response in the unintended direction; inactive means score below 0.9.

Chain of Cellular tumor antigen p53 (Homo sapiens) (P04637 whole entry, looked up): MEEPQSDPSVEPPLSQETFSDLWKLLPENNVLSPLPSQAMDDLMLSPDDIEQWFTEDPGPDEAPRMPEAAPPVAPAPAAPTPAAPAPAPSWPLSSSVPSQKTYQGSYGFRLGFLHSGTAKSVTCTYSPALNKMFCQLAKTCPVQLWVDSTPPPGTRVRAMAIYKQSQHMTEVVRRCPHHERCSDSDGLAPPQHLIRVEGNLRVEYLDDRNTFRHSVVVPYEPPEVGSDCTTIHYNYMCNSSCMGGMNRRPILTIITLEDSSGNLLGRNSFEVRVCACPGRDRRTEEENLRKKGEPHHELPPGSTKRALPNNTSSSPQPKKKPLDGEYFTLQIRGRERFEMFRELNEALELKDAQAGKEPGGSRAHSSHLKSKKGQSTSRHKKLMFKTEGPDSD

On to `Cc1noc(NS(=O)(=O)c2ccc(N)cc2)c1C`, for which the molecule was called inactive in experiment [1], in experiment [2], in [3] and in [4].

Regarding `CC1(C)[C@@H]2CC[C@@]1(C)C(=O)C2`, the call in experiment [1], in [2], in [3] and in experiment [4] was inactive.

Consider `CCOC(=O)c1ccccc1C`, for which the outcome in experiment [1], in experiment [2], in experiment [3] and in [4] was inactive.

For the molecule `O=C(O[C@@H]1Cc2c(O)cc(O)cc2O[C@@H]1c1cc(O)c(O)c(O)c1)c1cc(O)c(O)c(O)c1`, the call in experiment [1], in experiment [2], in experiment [3] and in [4] was inactive.

For the molecule `CC1=CCC2CC1C2(C)C` (centres undefined), the result in experiment [1] was inactive.

In the case of `C/C=C/C=C/CCCCCCCO`, the molecule was called inactive in [1], in experiment [2] and in [3].

In the case of `CCc1cccc(C)c1N`, the molecule was called inactive in [1], in [2], in [3] and in [4].

As a reminder, the AC50 is the concentration at which the activity in the assay is half-maximal. Turning to `CC(C)c1ccc(O)c(C(C)C)c1`, the values for the AC50 in [1] and in [4] were 44.7 µM (active) and 81 µM (active), respectively. Further, the result in experiment [2] and in experiment [3] was inactive.

For `CC(Cl)COP(=O)(OCC(C)Cl)OCC(C)Cl` (centres undefined), the molecule was classed as inactive in experiment [1] and in [2].

For `C=C[C@@]1(C)CC(=O)[C@]2(O)[C@@]3(C)[C@@H](O)CCC(C)(C)[C@@H]3[C@H](O)[C@H](OC(C)=O)[C@@]2(C)O1`, the concentration at half-maximal activity (AC50) in experiment [1] was 27.1 µM (active). For the same molecule, the molecule was classed as inactive in experiment [1], in [2], in experiment [3] and in experiment [4].

On to `Nc1ccc(C(=O)OCCCOC(=O)c2ccc(N)cc2)cc1`, for which the molecule was called inactive in experiment [1], in experiment [2] and in experiment [3].

In the case of `CC(CCC(=O)O)(c1ccc(O)cc1)c1ccc(O)cc1`, the molecule was called inactive in [1], in experiment [2], in [3] and in [4].

Regarding `C=CCCCCCCCCC=O`, the outcome in experiment [1], in experiment [2] and in [3] was inactive.

Regarding `CCCCCCCCCCCCCC(=O)OC(C)C`, the result in experiment [1], in [2], in experiment [3] and in experiment [4] was inactive.

On to `CC(C)CCCCCOC(=O)CS`, for which the molecule was called inactive in experiment [1], in experiment [2] and in [3].

On to `CCCCCOC(=O)CCCCC`, for which the call in experiment [1] was inactive.

`O=C1CCCCCCCCCCCN1`: the call in experiment [1], in [2], in [3] and in experiment [4] was inactive.

As to `CCCC(CC)c1ccccc1` (centres undefined), the molecule was classed as inactive in experiment [1].

On to `CN(C)c1ccc2nc3ccc(=[N+](C)C)cc-3sc2c1`, for which the AC50 was 10.8 µM (active) in experiment [1]; 41.2 µM (active) and 14.4 µM (active) and 28.4 µM (active) in experiment [4]. For the same molecule, the molecule was classed as inactive in [1] and in experiment [3].

Consider `CCCCC/C=C\C/C=C\CCCCCCCC(=O)O`, for which the result in experiment [1], in [2], in experiment [3] and in experiment [4] was inactive. For the same molecule, the concentration at half-maximal activity (AC50) in [2] is 86.3 µM (active); in [3] it was 80.5 µM (active).

As for `CCCC/C=C/C=C\C=O`, the outcome in experiment [1], in experiment [2] and in experiment [3] was inactive.

Take `CCCCC(=O)O`: the result in experiment [1], in experiment [2], in experiment [3] and in [4] was inactive.

In the case of `CCCCCCOC(=O)CCCCC(=O)OCCCCCC`, in [1], the outcome was inactive.

In the case of `Oc1c(Cl)cc(Cl)c(Cl)c1Cl`, the result in experiment [1] and in experiment [3] was inactive. For the same molecule, the concentration at half-maximal activity (AC50) in experiment [2] was 27 µM (active) and 21.1 µM (active); in [4] it was 35.5 µM (active) and 18.8 µM (active).

Consider `CCCCCCCOC(=O)c1ccc(O)cc1`, for which the AC50 in [1] was 51.3 µM (active); in experiment [4], 68.3 µM (active). The molecule was classed as inactive in experiment [1], in experiment [3] and in [4].

Consider `CC(C)(C)N`, for which, in experiment [1], the call was inactive.

In the case of `CCCCOCCOCCOC(C)=O`, the outcome in [1], in [2], in [3] and in [4] was inactive.

Take `CC(C)[N+](C)(CCOC(=O)C1c2ccccc2Oc2ccccc21)C(C)C`: the call in [1], in experiment [2], in experiment [3] and in experiment [4] was inactive.

On to `COc1ccc(C(=O)/C(Br)=C\C(=O)O)cc1`, for which the concentration at half-maximal activity (AC50) in experiment [1] is 76.7 µM (active) and 44.5 µM (active); in [2], 21 µM (active) and 21.6 µM (active); in experiment [3] it was 39.1 µM (active); in experiment [4] it was 60 µM (active) and 27.2 µM (active). Besides, the result in experiment [3] was inactive.

Turning to `CC(CC(C)C)=NO`, the result in experiment [1] and in experiment [2] was inactive.

Regarding `C=C[Si](OCCOC)(OCCOC)OCCOC`, the result in experiment [1], in experiment [2] and in [3] was inactive.

In the case of `CCN1CN(CC)CN(CC)C1`, the molecule was called inactive in experiment [1].

Turning to `C=CC(C)(O)CC/C=C(\C)CC` (centres undefined), the result in experiment [1] and in [2] was inactive.

As to `CCCCCCC=O`, the molecule was called inactive in experiment [1], in [2], in experiment [3] and in [4].

`C=C(C)OC(C)=O`: the call in experiment [1], in experiment [2], in [3] and in experiment [4] was inactive.

As to `CC(C)CC(=O)OCc1ccccc1`, the outcome in experiment [1], in experiment [2], in experiment [3] and in experiment [4] was inactive.

With `C=C(C)C(=O)OCC(O)COc1ccc(C(C)(C)c2ccc(OCC(O)COC(=O)C(=C)C)cc2)cc1` (centres undefined), the AC50 in experiment [1] is 46.1 µM (active). Moreover, the outcome in experiment [2], in [3] and in experiment [4] was inactive.

On to `N#CC1(N)CCCCC1`, for which the call in experiment [1], in [2], in [3] and in experiment [4] was inactive.

Consider `CC(=O)OCCc1ccccc1`, for which the call in experiment [1], in experiment [2], in experiment [3] and in experiment [4] was inactive.

With `COc1ccc(-c2coc3cc(O)cc(O)c3c2=O)cc1`, the call in [1], in [2], in experiment [3] and in [4] was inactive.

Turning to `CC(C)(CO)COC(=O)C(C)(C)CO`, the call in experiment [1], in [2], in experiment [3] and in experiment [4] was inactive.

Consider `CCCCCCCCCCCCc1ccc(O)cc1`, for which the AC50 in [1] is 16.3 µM (active); in experiment [2], 52.1 µM (active); in experiment [3], 24 µM (active); in experiment [4] it was 28.3 µM (active).

For `C[Si](C)(C)N[Si](C)(C)C`, the molecule was classed as inactive in experiment [1], in [2], in [3] and in experiment [4].

`C1CNCCN1`: the call in experiment [1], in experiment [2], in [3], in experiment [4], in experiment [5] and in [6] was inactive. The outcome in experiment [7], in experiment [8], in experiment [9] and in experiment [10] was inactive.

With `NC(=O)Nc1ccccc1`, the call in experiment [1], in experiment [2] and in [4] was inactive.

With `O=C(O)/C=C/c1ccccc1`, the call in experiment [1], in [2], in experiment [3] and in experiment [4] was inactive.
